{
  "source": "PubChem BioAssay (Tox21)",
  "note": "Records with an inconclusive call do not appear. Calls of active or inactive are those of the source. Calls come from the whole dose curve; as a rule, active = well fitted activation curve with a large enough effect in the signal ratio in the repeat runs (not every such curve was filed as active); inconclusive = weak or mixed curves; inactive = flat fitted curve, though single readings scatter; the % refers to the signal ratio.",
  "data": [
    {"assay": "qHTS assay to identify small molecule agonists of H2AX (AID 1224845)", "conditions": "CHO-K1 phospho-H2AX Ser139 HTRF, 3 h; series mostly up to 154 µM", "source_text": "National Center for Advancing Translational Sciences [NCATS]\nNIH Chemical Genomics Center [NCGC]\nU.S. Environmental Protection Agency [EPA]\nNational Institutes of Environmental Health Sciences [NIEHS]\nNational Toxicology Program [NTP]\nU.S. Food and Drug Administration [FDA]\nHTRF phospho-H2AX (Ser139) assay (Cisbio Bioassays, US) enables the quantitative detection of the histone variant H2AX when phosphorylated on serine 139. When double-stranded DNA breaks, either by ionizing radiation or endogenous physiological processes, H2AX becomes phosphorylated at Ser139. This phospho-Ser139 serves as a sensitive biomarker for the detection of such breaks, localizing the site of DNA repair. So, HTRF phospho-H2AX Ser139 is a pertinent assay to study genome stability, the cell cycle, DNA repair, and it serves as a biomarker for cancer, and to understand aging. Wild type CHO-K1 cells were used to identify the inducers of Phospho-H2AX Ser 139 from the Tox21 10K compound collections.\nTox21 Assay Protocol Summary:\nThe CHO-K1 cells suspended in culture medium containing 10% FBS were dispensed at 1000 cells/ 3 ul/well in 1536-well white wall/solid bottom plates (Greiner Bio-One North America, NC) using a Multidrop Combi (Thermo Fisher Scientific Inc., Waltham, MA). After the assay plates were incubated at 37C overnight, 23 nl of compounds at 15 concentrations (from 5-48 columns) or positive control (from 1 to 4 columns) were transferred to the assay plates using a Pintool station (Wako, San Diego, CA) into each well resulting in a final DMSO concentration of 0.76%. After 3hr incubation at 37C, 1 uL/well Supplemented Lysis buffer (diluted 100 fold blocking reagent in lysis buffer) (HTRF Phospho-H2A.X (S139) Assay kit from Cisbio US Inc., Bedford, MA) was added using a Flying Reagent Dispenser (FRD) (Aurora Discovery, CA). After 10sec spin at 1000 rpm in a plate centrifuge, the assay plates were incubated at room temperature for 30 min. Then followed by the addition of 1 uL/well detection buffer (containing a mixture of two antibodies, one labeled with cryptate, Anti pH2AX (S139)-K and another labeled with d2, Anti H2AX-d2) using FRD. After incubation at room temperature for 24 hr, the time resolved fluorescence at excitation 320 nm and emissions at 665 nm and 620 nm was measured using an Envision plate reader (PerkinElmer, Waltham, MA).", "values": [
      {"smiles": "COc1ccccc1OCC(O)CO", "note": "(stereo not given)", "outcome": "inactive"},
      {"smiles": "Cc1ccc(S(=O)(=O)N=C=O)cc1", "outcome": "inactive"},
      {"smiles": "O=C(OCC1CCC2OC2C1)C1CCC2OC2C1", "note": "(stereo not given)", "outcome": "inactive"},
      {"smiles": "O=C(O)/C=C/C(=O)O", "outcome": "inactive"},
      {"smiles": "Cc1ccc([N+](=O)[O-])cc1S(=O)(=O)O", "outcome": "inactive"},
      {"smiles": "CCO[Si](CCC#N)(OCC)OCC", "outcome": "inactive"},
      {"smiles": "CCc1ccccc1CC", "outcome": "inactive"},
      {"smiles": "O=S(=O)(O)c1ccccc1", "outcome": "inactive"},
      {"smiles": "CCCCCCCCCCN", "outcome": "inactive"},
      {"smiles": "CCOCC(=O)O", "outcome": "inactive"},
      {"smiles": "C=CC(C)CCCC(C)(C)O", "note": "(stereo not given)", "outcome": "inactive"},
      {"smiles": "CCCCCCCCCCCCCCCC(=O)OC(C)C", "outcome": "inactive"},
      {"smiles": "COc1ccc(N)c(C)c1", "outcome": "inactive"},
      {"smiles": "CC(=O)OC1CC(C)OC(C)O1", "note": "(stereo not given)", "outcome": "inactive"},
      {"smiles": "C[Si]1(C)O[Si](C)(C)O[Si](C)(C)O[Si](C)(C)O1", "outcome": "inactive"},
      {"smiles": "CC(CCO)CC(C)(C)C", "note": "(stereo not given)", "outcome": "inactive"},
      {"smiles": "CC(=O)CC(C)(C)O", "outcome": "inactive"},
      {"smiles": "CN(C)CCOC(=O)COc1ccc(Cl)cc1", "outcome": "inactive"},
      {"smiles": "CC(C)CC(=O)CC(C)CC(C)C", "note": "(stereo not given)", "outcome": "inactive"},
      {"smiles": "CCCCCCCC=O", "outcome": "inactive"},
      {"smiles": "CC(C)(Oc1ccc(CCNC(=O)c2ccc(Cl)cc2)cc1)C(=O)O", "outcome": "inactive"},
      {"smiles": "CCNc1cccc(C)c1", "outcome": "inactive"},
      {"smiles": "C[C@]12CC[C@@H]3c4ccc(O)cc4CC[C@H]3[C@@H]1C[C@@H](O)[C@@H]2O", "outcome": "inactive"},
      {"smiles": "CC(C)c1cccc(C(C)C)c1", "outcome": "inactive"},
      {"smiles": "CC(O)CC(C)(C)O", "note": "(stereo not given)", "outcome": "inactive"},
      {"smiles": "CC(C)(C)c1cc(Cc2cc(C(C)(C)C)c(O)c(C(C)(C)C)c2)cc(C(C)(C)C)c1O", "outcome": "inactive"},
      {"smiles": "CCCCOC(=O)c1ccc(N)cc1", "outcome": "inactive"},
      {"smiles": "C=C(C)CNCC", "outcome": "inactive"},
      {"smiles": "CC(C)CC(C)O", "note": "(stereo not given)", "outcome": "inactive"},
      {"smiles": "NCCNCCN", "outcome": "inactive"},
      {"smiles": "CN(C)c1ccc(O)c2c1C[C@H]1C[C@H]3[C@H](N(C)C)C(=O)C(C(N)=O)=C(O)[C@@]3(O)C(=O)C1=C2O", "outcome": "inactive"},
      {"smiles": "C=C(C)C(=O)OCC(C)C", "outcome": "inactive"},
      {"smiles": "CC1(C)OC[C@@H]2O[C@@]3(C(=O)O)OC(C)(C)O[C@H]3[C@@H]2O1", "outcome": "inactive"},
      {"smiles": "Clc1ccccn1", "outcome": "inactive"},
      {"smiles": "CSc1ccc(Cl)cc1", "outcome": "inactive"},
      {"smiles": "c1ccc2c(c1)Cc1ccccc1-2", "outcome": "inactive"},
      {"smiles": "NCCCCCCN", "outcome": "inactive"},
      {"smiles": "Cc1ccc(C(C)C)c(O)c1", "outcome": "inactive"},
      {"smiles": "CCCCCCCO", "outcome": "inactive"},
      {"smiles": "CC(=O)OCc1ccccc1", "outcome": "inactive"}
    ]}
  ]
}
